Records with an inconclusive call do not appear. Activity calls are given as the source filed them. Unless noted, calls follow the shape of the full dose curve.
Legend:
[1] = Nuclear factor erythroid 2-related factor 2/antioxidant responsive element (Nrf2/ARE) small molecule agonists: qHTS cell viability counter screen in human keratinocytes (AID 1919968; active = well fitted curve in the direction sought with a large enough effect in the repeat runs; an effect the other way counts as inactive or inconclusive; also: nearly all actives have a fitted effect of over 55% in size)
How it was run: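 HaCaT ARE reporter line, 1,500 cells/well; 5 h settle, 37 C/5% CO2; cpd in DMSO pinned; 23 h exposure; CellTiter-Fluor, 1 h; fluorescence.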

[2] = Nuclear factor erythroid 2-related factor 2/antioxidant responsive element (Nrf2/ARE) small molecule agonists: luciferase reporter gene qHTS assay in human keratinocytes (AID 1919969); also: nearly all actives have a fitted effect of over 35% in size
[3] = molecular target: Gonadotropin-releasing hormone receptor (Homo sapiens) (UniProt P30968); assay: Human gonadotropin-releasing hormone receptor (GnRHR) small molecule agonists, calcium flux assay in GnRHR-HEK293 cells (AID 1920063); also: nearly all actives have a fitted effect of over 35% in size
How it was run: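 GnRHR-HEK293, 1500 cells/well, 18 h 37 C/5% CO2; Ca dye 1 h 37 C; cpd pinned (DMSO), agonist mode; kinetic FL 480/540, 3 min, 1 s reads; 15 conc, n=3.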

[4] = molecular target: KiSS-1 receptor (Homo sapiens) (UniProt Q969F8); assay: Human kisspeptin (KISS1R) small molecule agonists, calcium flux assay in KISS1R-HEK293 cells (AID 1920064; active = well fitted curve in the direction sought with a large enough effect in the repeat runs; an effect the other way counts as inactive or inconclusive)
How it was run: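 Stable human KISS1R HEK293 line; 18 h plating, 37 C/5% CO2; calcium dye 1 h 37 C; compound pin transfer; kinetic fluorescence Ex/Em 480/540, 3 min.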

[5] = G protein-coupled receptor (GPCR) small molecule agonists, calcium flux assay: HEK293 wild type cell line counter screen (AID 1920065)
How it was run: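 Kinetic fluorescence at Ex/Em 480/540, recorded every second over 3 min, served as the read-out after compound addition. Each compound was tested at 15 concentrations in triplicate on cells pre-loaded with calcium dye for 1 h.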

[6] = p53 small molecule agonists, cell-based qHTS assay with human liver microsomes (AID 1963577);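 also: p53 response element beta-lactamase reporter cells with liver microsomes plus NADPH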
How it was run: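 HLM-supplemented p53RE-bla reporter assay: 16 h compound exposure at 37 C, microsomes and NADPH each 0.5 mg/mL final, read by fluorescence intensity.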

[7] = p53 small molecule agonists, cell-based qHTS assay with rat liver microsomes (AID 1963578)
How it was run: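 Quantitative HTS of the Tox21 10K library: p53RE-bla cells, rat liver microsomes plus NADPH at 0.5 mg/mL final each, 16 h at 37 C, beta-lactamase fluorescence detection.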

[8] = p53 small molecule agonists, cell-based qHTS assay with human liver microsomes: qHTS cell viability counter screen (AID 1963579); also: nearly all actives have a fitted effect of over 45% in size
How it was run: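 Viability of p53RE-bla cells is measured as CellTiter-Glo luminescence following a 16 h, 37 C incubation with compound, liver microsomes from human donors and NADPH.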

[9] = p53 small molecule agonists, cell-based qHTS assay with rat liver microsomes: qHTS cell viability counter screen (AID 1963580); also: nearly all actives have a fitted effect of over 45% in size
How it was run: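 HCT-116 p53RE-bla, 4,000 cells/well, 5 h pre-incubation; cpd + rat liver microsomes 0.5 mg/mL + NADPH 0.5 mg/mL (final); 16 h, 37 C; CellTiter-Glo, 30 min RT; luminescence.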

[10] = p53 small molecule agonists, cell-based qHTS assay: qHTS cell viability counter screen (AID 1963581); also: nearly all actives have a fitted effect of over 45% in size
How it was run: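 HCT-116 p53RE-bla cells, 4,000/well, plated 5 h before compound pin transfer; 16 h at 37 C; bla substrate 2 h RT; then CellTiter-Glo, 30 min RT, luminescence.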

[11] = p53 small molecule agonists, cell-based qHTS assay (AID 1963582; active = well fitted activation curve with a large enough effect in the signal ratio in the repeat runs, not every such curve was filed as active; the % refers to the signal ratio)
How it was run: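 Reporter line: p53RE-bla. Pre-incubation 5 h, 37 C, 5% CO2; compound (DMSO, pin tool) 16 h, 37 C; B/G FRET substrate 2 h RT; fluorescence intensity read.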

[12] = molecular target: 5-hydroxytryptamine receptor 2A (Homo sapiens) (UniProt P28223); assay: 5-hydroxytryptamine receptor 2A (HTR2A) small molecule antagonists, cell-based qHTS assay (AID 1963586); also: nearly all actives have a fitted effect of over 45% in size
How it was run: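 Antagonist-mode intracellular calcium assay: DOI (4 nM) added after 5 min compound pre-incubation at room temperature to dye-loaded HTR2A-CHO cells. Fluorescence followed for 3 min, sampled every second.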

[13] = molecular target: 5-hydroxytryptamine receptor 2A (Homo sapiens) (UniProt P28223); assay: 5-hydroxytryptamine receptor 2A (HTR2A) small molecule agonists, cell-based qHTS assay (AID 1963587); also: nearly all actives have a fitted effect of over 30% in size
How it was run: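 Kinetic calcium-flux fluorescence (2 min, 1 sec intervals) after compound addition in agonist mode. HTR2A-CHO cells were cultured 18 h, then dye-loaded 1 h at 37 C.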

[14] = molecular target: Muscarinic acetylcholine receptor M1 (Homo sapiens) (UniProt P11229); assay: Cholinergic receptor muscarinic 1 (CHRM1) small molecule antagonists, cell-based qHTS assay (AID 1963588); also: nearly all actives have a fitted effect of over 40% in size
How it was run: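 CHRM1-CHO calcium-flux assay, antagonist mode. Cells were seeded 18 h, dye-loaded 1 h at 37 C and given compound for 5 min at RT, then acetylcholine was added at 50nM. FDSS fluorescence was read 3 min; 15 concentrations, three runs.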

[15] = cAMP Responsive Elements (CRE) small molecule antagonists, cell-based qHTS assay (AID 1963591; active = well fitted inhibition curve with a large enough effect in the signal ratio in the repeat runs, not every such curve was filed as active; the % refers to the signal ratio)
How it was run: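 Beta-lactamase reporter read by FRET substrate (LiveBLAzer B/G) after 2 h at room temperature. CRE-bla HEK293T cells had received compound plus 0.25 uM (final) NKH477 for 3 h at 37 °C.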

[16] = molecular target: D(2) dopamine receptor (Homo sapiens) (UniProt P14416); assay: Dopamine D2 receptor (DRD2) small molecule agonists, cell-based qHTS assay (AID 1963594); also: nearly all actives have a fitted effect of over 35% in size
How it was run: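 cAMP accumulation in DRD2-HEK293 cells measured by HTRF after 1 h detection; compounds added 10 min before NKH477 (200nM […]) forskolin-analogue stimulation, 30 min at room temperature, with Ro20-1724 present at 0.1 mM final.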

[17] = molecular target: Beta-2 adrenergic receptor (Homo sapiens) (UniProt P07550); assay: Adrenergic beta2 receptor (ADRB2) small molecule antagonists, cell-based qHTS assay (AID 1963592); also: series mostly up to about 92 µM; nearly all actives have a fitted effect of over 50% in size
How it was run: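 Cells (CHO, stable ADRB2 overexpression) incubated 18-20hr at 37C; compounds added from DMSO; agonist mix (1nM isoproterenol, 100uM IBMX, 25uM Ro-20-1724) added; 0.5hr RT; d2-cAMP and anti-cAMP-cryptate added; 1hr RT; 665/615 nm read.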

[18] = molecular target: Muscarinic acetylcholine receptor M1 (Homo sapiens) (UniProt P11229); assay: Cholinergic receptor muscarinic 1 (CHRM1) small molecule agonists, cell-based qHTS assay (AID 1963589); also: nearly all actives have a fitted effect of over 35% in size
How it was run: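 Human M1 in stable CHO line; 18 h plating, 1 h dye load 37 C; cpd added (agonist mode); Ca2+ fluorescence kinetic read, 1 s intervals; 15 conc, 3 runs.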

[19] = cAMP Responsive Elements (CRE) small molecule agonists, cell-based qHTS assay (AID 1963590)
How it was run: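 HEK 293T CRE-bla, 2,000 cells/well, 18 h preincubation 37 C/5% CO2; cpds (DMSO) pinned, 3 h; LiveBLAzer B/G FRET substrate, 2 h RT.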

[20] = molecular target: D(2) dopamine receptor (Homo sapiens) (UniProt P14416); assay: Dopamine D2 receptor (DRD2) small molecule antagonists, cell-based qHTS assay (AID 1963595; active = well fitted inhibition curve with a large enough effect in the signal ratio in the repeat runs, with a control signal flat; the % refers to the signal ratio)
How it was run: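 Stable D2 receptor HEK293 line, 24 h after seeding. Compound preincubated 10 min, then quinpirole (12 nM) with forskolin analogue NKH477 (200 nM), 30 min, room temperature. Detection by time-resolved FRET of cAMP.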

Measured: Potency

Beta-2 adrenergic receptor (Homo sapiens), sequence (P07550 whole entry, looked up): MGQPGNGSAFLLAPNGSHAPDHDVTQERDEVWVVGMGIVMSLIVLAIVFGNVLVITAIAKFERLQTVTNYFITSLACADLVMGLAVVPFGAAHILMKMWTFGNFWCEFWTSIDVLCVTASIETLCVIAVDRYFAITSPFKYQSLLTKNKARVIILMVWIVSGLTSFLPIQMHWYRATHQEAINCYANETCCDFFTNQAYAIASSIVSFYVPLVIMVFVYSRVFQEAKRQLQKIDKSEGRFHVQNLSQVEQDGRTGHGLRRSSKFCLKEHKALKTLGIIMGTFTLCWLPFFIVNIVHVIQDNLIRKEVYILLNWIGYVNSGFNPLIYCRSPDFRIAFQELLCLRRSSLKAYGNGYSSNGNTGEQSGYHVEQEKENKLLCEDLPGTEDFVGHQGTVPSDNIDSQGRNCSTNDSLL
Gonadotropin-releasing hormone receptor (Homo sapiens), sequence (P30968 whole entry, looked up): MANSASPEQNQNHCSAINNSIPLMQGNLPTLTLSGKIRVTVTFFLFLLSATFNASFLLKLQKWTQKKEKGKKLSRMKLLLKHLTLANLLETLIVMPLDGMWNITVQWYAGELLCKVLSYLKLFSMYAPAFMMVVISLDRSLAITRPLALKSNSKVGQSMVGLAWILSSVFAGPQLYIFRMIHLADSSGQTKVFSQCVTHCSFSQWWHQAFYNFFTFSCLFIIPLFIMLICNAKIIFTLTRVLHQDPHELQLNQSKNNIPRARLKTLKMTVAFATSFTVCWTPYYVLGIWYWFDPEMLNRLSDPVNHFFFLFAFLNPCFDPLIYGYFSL
D(2) dopamine receptor (Homo sapiens), sequence (P14416 whole entry, looked up): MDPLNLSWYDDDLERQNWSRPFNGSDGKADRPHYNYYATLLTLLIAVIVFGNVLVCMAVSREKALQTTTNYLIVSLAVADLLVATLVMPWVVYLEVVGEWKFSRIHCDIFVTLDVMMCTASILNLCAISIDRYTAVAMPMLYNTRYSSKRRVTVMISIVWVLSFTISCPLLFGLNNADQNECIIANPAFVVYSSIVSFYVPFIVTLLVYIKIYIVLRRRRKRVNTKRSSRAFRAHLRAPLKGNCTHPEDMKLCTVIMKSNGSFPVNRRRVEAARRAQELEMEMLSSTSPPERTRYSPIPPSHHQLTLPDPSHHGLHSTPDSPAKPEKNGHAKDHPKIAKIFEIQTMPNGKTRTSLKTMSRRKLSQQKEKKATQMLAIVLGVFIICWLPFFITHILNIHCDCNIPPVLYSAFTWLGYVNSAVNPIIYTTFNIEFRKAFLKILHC
Muscarinic acetylcholine receptor M1 (Homo sapiens), sequence (P11229 whole entry, looked up): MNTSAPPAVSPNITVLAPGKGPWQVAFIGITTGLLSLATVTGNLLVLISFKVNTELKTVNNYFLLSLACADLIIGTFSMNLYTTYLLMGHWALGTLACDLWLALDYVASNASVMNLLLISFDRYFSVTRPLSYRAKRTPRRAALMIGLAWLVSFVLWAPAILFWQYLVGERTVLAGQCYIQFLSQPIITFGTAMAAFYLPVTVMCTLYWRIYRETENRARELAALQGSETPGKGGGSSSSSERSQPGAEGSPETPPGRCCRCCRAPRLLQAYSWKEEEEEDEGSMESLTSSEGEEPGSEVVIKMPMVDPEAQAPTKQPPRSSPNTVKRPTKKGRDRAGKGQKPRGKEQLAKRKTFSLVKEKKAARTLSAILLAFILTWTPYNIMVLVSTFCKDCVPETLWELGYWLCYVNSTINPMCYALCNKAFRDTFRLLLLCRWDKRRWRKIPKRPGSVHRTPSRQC
5-hydroxytryptamine receptor 2A (Homo sapiens), sequence (P28223 whole entry, looked up): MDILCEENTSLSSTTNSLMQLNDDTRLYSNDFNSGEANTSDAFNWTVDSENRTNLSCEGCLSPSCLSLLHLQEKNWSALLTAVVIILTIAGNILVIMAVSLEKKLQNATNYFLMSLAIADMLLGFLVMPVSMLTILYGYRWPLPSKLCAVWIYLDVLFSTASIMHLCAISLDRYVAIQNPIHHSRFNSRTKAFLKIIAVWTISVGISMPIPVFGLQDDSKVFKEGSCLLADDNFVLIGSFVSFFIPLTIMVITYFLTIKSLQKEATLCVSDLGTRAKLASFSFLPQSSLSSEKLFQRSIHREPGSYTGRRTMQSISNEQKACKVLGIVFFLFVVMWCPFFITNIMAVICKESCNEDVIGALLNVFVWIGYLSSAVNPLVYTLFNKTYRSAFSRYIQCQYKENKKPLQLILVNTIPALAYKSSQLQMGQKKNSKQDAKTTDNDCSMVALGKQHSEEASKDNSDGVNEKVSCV
KiSS-1 receptor (Homo sapiens), sequence (Q969F8 whole entry, looked up): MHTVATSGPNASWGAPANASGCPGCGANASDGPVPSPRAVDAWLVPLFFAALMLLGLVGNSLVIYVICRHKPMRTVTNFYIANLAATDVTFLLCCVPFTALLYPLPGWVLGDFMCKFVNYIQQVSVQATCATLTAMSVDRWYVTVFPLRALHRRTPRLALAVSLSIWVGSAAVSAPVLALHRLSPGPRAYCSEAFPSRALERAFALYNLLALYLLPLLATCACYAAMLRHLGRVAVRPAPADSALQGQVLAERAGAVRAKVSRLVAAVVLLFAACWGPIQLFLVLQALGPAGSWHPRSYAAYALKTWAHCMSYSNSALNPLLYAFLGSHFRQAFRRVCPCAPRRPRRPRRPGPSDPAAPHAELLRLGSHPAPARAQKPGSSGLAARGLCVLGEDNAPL

Cc1cc(N)c2cc(NC(=O)Nc3ccc4nc(C)cc(N)c4c3)ccc2n1
not listed: [17] | [18] | [19] | [20]
inactive: all other assays above

O=C(OCC(O)CO)c1ccccc1Nc1ccnc2c(C(F)(F)F)cccc12 (stereo not drawn)
not listed: [15] | [18] | [19] | [20]
inactive: all other assays above

Cc1scc2c1N(C(=O)CN1CCN(C)CC1)c1ccccc1NC2=O
not listed: [14]
inactive: all other assays above

CC(=O)SC[C@@H](Cc1ccccc1)C(=O)NCC(=O)OCc1ccccc1
not listed: [14] | [15]
inactive: all other assays above

CCCCOCCOC(=O)COc1ccc(Cl)cc1Cl
not listed: [14] | [15] | [19]
inactive: all other assays above

CC1(C)OC[C@@H](COC(=O)CCc2ccc(OC[C@@H](O)CNCCNC(=O)N3CCOCC3)cc2)O1
not listed: [17] | [18]
inactive: all other assays above

COC(=O)c1ccc(NC(C)=O)cc1OC
not listed: [14]
inactive: all other assays above

From PubChem BioAssay (Tox21)
